Screening data: PubChem BioAssay, National Center for Advancing Translational Sciences (NCATS)
Giardia FBPA inh = qHTS Assay for Inhibitors of Fructose-1,6-bisphosphate Aldolase from Giardia Lamblia | purified Giardia FBPA | AID 2451, 2010 | Potency, µM (series often up to 59.6 µM), for the others: at the highest dose activity, negative = inhibition, actives largely listed as inhibitors | 290,000 compounds, 0.71% hits; further: potency means the concentration at half of the fitted maximal effect; nearly all actives have a fitted effect of over 55% in size
Target sequence (A8B2U2 whole entry, looked up): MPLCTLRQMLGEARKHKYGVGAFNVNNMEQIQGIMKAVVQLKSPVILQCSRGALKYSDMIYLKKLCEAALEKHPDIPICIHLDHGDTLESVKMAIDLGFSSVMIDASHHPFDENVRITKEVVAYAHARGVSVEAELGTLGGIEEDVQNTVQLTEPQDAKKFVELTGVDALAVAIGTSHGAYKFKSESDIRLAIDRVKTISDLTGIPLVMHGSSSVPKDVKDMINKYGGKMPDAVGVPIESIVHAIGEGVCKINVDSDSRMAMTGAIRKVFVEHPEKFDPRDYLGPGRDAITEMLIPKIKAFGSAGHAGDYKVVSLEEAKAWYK
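40 nM FBPA preincubated 10 min at RT with compound (up to 57.5 uM final), then substrate plus GAPDH/TPI/NAD/arsenate coupling and diaphorase/resazurin added. Fluorescence read after 20 min at RT, 525/598 nm.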
HCV inh = qHTS Assay for Inhibitors of Hepatitis C Virus (HCV); Potency, µM (highest dose often 41.8 µM), for inactives: top-dose activity change, negative = inhibition, actives largely listed as inhibitors; Huh7.5.1 HCVcc-Cre infection, luciferase reporter, 44 h; 340,000 compounds, 3.4% hits; further: potency means the concentration at half of the fitted maximal effect
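Compounds are dispensed onto cells plated 4 h earlier at 1,000 per well, with HCVcc-Cre virus (about 0.5 moi) added next. Following 44 h of culture, luminescent signal is measured for 15 sec after 15 min with substrate at room temperature.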
Lassa entry inh = qHTS for Inhibitors of binding or entry into cells for Lassa Virus; Potency, µM (doses to about 37.9 µM), for the others: at the top dose activity change, negative = inhibition, usual class: inhibitors; Lassa virus pseudotype entry inhibition, cell reporter; 300,000 compounds, 1.2% hits; calls by dose curve; tested in HEK293 cells; further: potency means the concentration at half of the fitted maximal effect; nearly all actives have a fitted effect of over 50% in size
FMDV antiviral = High Throughput Screening for Foot and Mouth Disease Virus Antivirals; FMDV antiviral cell-based qHTS; Potency, µM (titrated, usually from 57.9 µM), inactives show top-dose activity change, negative = inhibition, most hits filed as inhibitors; 410,000 compounds, 1.2% hits; AID 1159524, 2015; calls by dose curve; tested in HEK293T cells; further: read-out not given here; potency means the concentration at half of the fitted maximal effect; nearly all actives have a fitted effect of over 45% in size
HCMV inh = qHTS Assay for inhibitors of the human cytomegalovirus (HCMV). HFF cells, HCMV-luciferase reporter, 72 h; active compounds read low. activity change, negative = inhibition, % at 57.5 µM. 410,000 compounds, 4.5% hits; in the data active means activity change below about -60%; inconclusive means no clear call, values can overlap the other calls; inactive means above about -39%
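After 16 h attachment at 37C, HFF cells received test compound and HCMV-luciferase (1 PFU/cell); reporter luminescence read 72 h later, data normalized against buffer-only and known inhibitor Salinomycin.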
MARV entry inh = qHTS for inhibitors of binding or entry into cells for Marburg Virus. Marburg virus pseudotyped entry inhibition, cell reporter. Potency, µM (titrated, usually from 37.8 µM), for inactives: at the top dose activity change, negative = inhibition, most hits filed as inhibitors. 300,000 compounds, 1.8% hits; calls by dose curve; tested in HEK293 cells; further: potency means the concentration at half of the fitted maximal effect
The depositor's hits bear a star; ? = inconclusive; / = no result given; + = active, no number; [ ] = dose if it differs, or a comment. Shown are actives, neighbours in structure and some others; about 8.3% of the full set was active somewhere. Unless noted, the call rests on the fitted dose curve; in most records, active means well fitted curve in the direction sought with a large enough effect; inconclusive means small, poorly fitted or top-dose-only effect, or another doubt; inactive means no such curve, though single readings can be large; an effect the other way counts as inactive or inconclusive. On the % scale 0 is the no-effect control and ±100 the full control effect.

SMILES | Giardia FBPA inh | HCV inh | Lassa entry inh | FMDV antiviral | HCMV inh | MARV entry inh
CCCc1nnc(NC(=O)c2cc(=O)c3ccccc3o2)s1 | / | / | 25%[46.1 µM] | 39% | 41 | ?
Cc1ccc(OCCCCNC2CCCCC2)c(C)c1 | ? | 13µM* | ? | ? | -37 | 7.3µM*
O=C(CN1CCN(c2ccccc2)CC1)Nc1ccccc1Cl | 2% | 1% | / | -20% | -33 | /
O=Cc1cn(-c2ccccc2)nc1-c1ccc(F)cc1 | 2% | 0% | / | 24% | -3 | /
NC(=Nc1ccc(N)cc1)C(N)=Nc1ccc(N)cc1 | ? | 12% | 26%[46.1 µM] | -21% | -65* | ?
O=C(NCCc1ccc(Cl)cc1)C1CCN(S(=O)(=O)N2CCCC2)CC1 | / | -24% | -17% | / | -21 | 2%
COCCCN1C(=O)c2oc3ccccc3c(=O)c2C12C(=O)N(C)c1ccccc12 (centres undefined) | / | / | 2%[46.1 µM] | -8% | 9 | -6%[46.1 µM]
C/C(CC(=O)N1CCN(C=O)CC1)=N\NC(=O)c1cc2ccccc2cc1O | ? | 12% | -17% | -11% | -64* | ?
COc1cc(OC)cc(C(=O)Nc2cccc(NC(=O)c3ccccc3)c2)c1 | 9% | 10µM* | ? | -18% | -5 | ?
O=[N+]([O-])c1cc(S(=O)(=O)NCCCN2CCOCC2)ccc1Cl | -12% | 10µM* | ? | -5% | -35 | ?
NS(=O)(=O)c1ccc(CCNC(=O)c2cc(-c3cccs3)nc3ccccc23)cc1 | 1% | ? | ? | 1% | -39 | 7.9µM*
CS(=O)(=O)c1ccc2nc(NC(=O)c3cccs3)sc2c1 | 5% | -3% | ? | -73% | 76 | 2.2µM*
Cc1ccc(C)c(N(C)S(=O)(=O)c2ccc3[nH]cc(C(=O)NCCN4CCOCC4)c(=O)c3c2)c1 | 8% | -15% | ? | ? | 21 | ?
Nc1nc2n(n1)[C@@H](c1cccs1)C[C@H](c1ccc(F)cc1)N2 | / | / | / | / | / | -1%
O=c1[nH]c(NNC(=S)NCc2ccccc2)nc2c1C1(CCCCC1)Cc1ccccc1-2 | 11% | 12% | / | -23% | -62* | /
O=S(=O)(c1ccc(Oc2ccc(Br)cc2)cc1)N1CCOCC1 | 2% | ? | ? | ? | -73* | ?
Cc1cc(C)cc(NC(=O)CN2CCC(NC(=O)Cc3ccccc3)CC2)c1 | 5% | 5% | 8% | / | -29 | -6%
CC(CCN1CCCc2nc(C)c(C)cc21)=NO[C@H](C)CN1CCCc2nc(C)c(C)cc21 | / | / | / | / | / | -41%[14.2 µM]
O=C(c1ccc(Cl)c(S(=O)(=O)N2CCCCCC2)c1)N1CCN(c2ccccn2)CC1 | 4% | 7.1µM* | ? | 28µM* | -81* | ?
CS/C(=C\[N+](=O)[O-])Nc1ccc(OC(F)(F)F)cc1 | 6% | -23% | / | -23% | -61* | /
COc1ccccc1CNC(=O)COC(=O)c1c(C)nn(-c2ccccc2)c1Cl | / | 11µM* | / | 1% | -5 | /
O=C(Nc1ccc(S(=O)(=O)N2CCCC2)cc1)c1ccc([N+](=O)[O-])o1 | / | 2.8µM* | / | ? | / | /
COc1ccc(-n2c(O)c(/C=C3\C=Nc4ccc(Br)cc43)c(=O)[nH]c2=O)cc1 | -5% | 4% | 19% | 16µM* | 156 | -5%[46.1 µM]
NCC[C@H](NC(=O)[C@@H](N)CCCN=C(N)N[N+](=O)[O-])C(N)=O | -3% | / | / | / | / | /
CN(C)CCN(C)Cc1c2ccccc2c(CN(C)CCN(C)C)c2ccccc12 | 4% | 4µM* | ? | -5% | ? | ?
SMILES | Giardia FBPA inh | HCV inh | Lassa entry inh | FMDV antiviral | HCMV inh | MARV entry inh
CC(=O)c1c(O)c(C)c(O)c2c1OC1=CC(=O)[C@H](C(C)=O)C(=O)[C@]12C | / | / | / | / | / | 11%
CC(=O)N1CCc2cc(S(=O)(=O)Nc3cccc(C(F)(F)F)c3)ccc21 | 1% | 13µM* | ? | -18% | ? | ?
COc1ccc(Nc2cc3c(cn2)cc(-c2cnn(C)c2)n3Cc2ccccc2)cc1OC | / | / | / | / | -8 | /
COCCNCC1C(Oc2ccc(Cl)cc2)C(=O)N1c1ccccc1C (centres undefined) | -10% | 5% | -19% | -18% | -16 | ?
Cc1nnc(SCC(=O)NNC(=O)c2ccc(Cl)cc2)s1 | 2% | 17% | 1% | -15% | -11 | ?
CC(C)(C)c1ccc(S(=O)(=O)Nc2ccc(Cc3ccncc3)cc2)cc1 | -7% | ? | 10µM* | 1% | ? | ?
COc1cccc(NC(=O)C2(C)CCN2C(C)C)c1OC (centres undefined) | / | / | / | -20% | -6 | /
CC(=O)C(Sc1ccc2nnc(-c3ccc(C)cc3)n2n1)C(C)=O | 16% | -10% | / | -11% | -3 | /
COc1cc([C@@H]2c3cc4c(cc3C(O[C@@H]3O[C@@H]5COC(c6cccs6)O[C@H]5[C@H](O)[C@H]3O)C3COC(=O)[C@@H]32)OCO4)cc(OC)c1O (some centres undefined) | / | / | / | -20% | / | /
O=C(NCCc1ccccc1)c1ccc2c(c1)OCCCO2 | -7% | 10% | ? | 1.1µM* | -93* | ?
Cc1ccc(OCC(=O)Nc2ccc(C)c(S(=O)(=O)N3CCCCC3)c2)c([N+](=O)[O-])n1 | -14% | ? | ? | ? | -19 | 1.1µM*
COc1ccc(CCNC(=O)c2ccc(CNS(=O)(=O)c3cc(C)ccc3C)cc2)cc1OC | 0% | ? | ? | 20µM* | ? | 10µM*
CCn1c(=O)oc2cc(NC(=O)CCl)ccc21 | -9% | ? | ? | 22µM* | ? | ?
c1ccc(CNc2nc(-c3cccnc3)nc3ccccc23)cc1 | 8% | ? | / | ? | -37 | /
O=C(N/N=C/c1ccco1)c1cc2ccccc2o1 | 0% | 7% | / | 61% | -11 | /
O=C1N=C2C=CC=CC2c2ccccc21 (centres undefined) | / | / | / | / | / | 17%
CCOc1ccccc1NC(=O)Cn1c(=O)n(C(C)C)c(=O)c2oc3ccccc3c21 | / | / | 11%[46.1 µM] | -9% | ? | /
COC(=O)c1ccc(Oc2nc(Nc3ccccc3)nc(N(C)C)n2)cc1 | -1% | 11µM* | -3% | ? | -15 | -19%
O=C(Nc1nc2n(n1)C(c1ccccc1)C=C(c1ccccc1)N2)c1ccccc1 (centres undefined) | / | / | 12%[46.1 µM] | -23% | -13 | -6%[46.1 µM]
